This is a sample that favours compounds with a hit; in the whole collection about 13% have one here.
USP30 block: blocks human USP30 ubiquitin-rhodamine cleavage; Q70CQ3; purified USP30, Ub-rhodamine cleavage fluorescence; inhibition, % at 25 µM; 47,000 tested, 5.3% active
Target sequence (Q70CQ3 whole entry, looked up): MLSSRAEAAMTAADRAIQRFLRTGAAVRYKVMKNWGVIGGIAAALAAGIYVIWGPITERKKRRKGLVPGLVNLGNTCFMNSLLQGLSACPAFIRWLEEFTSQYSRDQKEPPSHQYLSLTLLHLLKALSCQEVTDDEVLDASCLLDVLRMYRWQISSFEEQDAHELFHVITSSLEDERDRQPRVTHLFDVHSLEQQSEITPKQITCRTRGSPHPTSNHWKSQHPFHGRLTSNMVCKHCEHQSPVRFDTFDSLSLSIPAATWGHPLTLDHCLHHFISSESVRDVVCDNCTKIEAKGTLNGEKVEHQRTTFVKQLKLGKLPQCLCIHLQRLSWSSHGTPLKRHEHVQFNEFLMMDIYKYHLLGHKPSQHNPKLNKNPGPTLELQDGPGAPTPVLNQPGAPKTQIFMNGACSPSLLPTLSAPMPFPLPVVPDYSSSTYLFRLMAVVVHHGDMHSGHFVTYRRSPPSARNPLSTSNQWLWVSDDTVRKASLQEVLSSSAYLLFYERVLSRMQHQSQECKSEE
USP28 inh: human USP28 deubiquitinase inhibition; Q96RU2; purified USP28, Ub-rhodamine cleavage fluorescence, 30 min; inhibition, % at 25 µM; 47,000 tested, 3% active
USP17 inh: inhibitors of human USP17 deubiquitinase; A8MUK1; purified USP17, Ub-rhodamine cleavage fluorescence, 3 h; inhibition, % at 50 µM; 47,000 tested, 6.5% active
USP10 inh: inhibitors of human USP10 deubiquitinase. Q14694. purified USP10, Ub-rhodamine fluorescence, 60 min. inhibition, % at 20 µM. 47,000 tested, 1.1% active. AID 1645856
USP8 inh: blocks human USP8 ubiquitin-rhodamine cleavage. purified USP8, Ub-rhodamine cleavage fluorescence, 30 min. P40818. 47,000 tested, 4.2% active. inhibition, % at 20 µM
* hit, by the source's call; i = inactive; . = no result shown. No stated cut-off is given here; in the data, active means inhibition above about 30%; inactive means the rest.

SMILES | USP30 block | USP28 inh | USP17 inh | USP10 inh | USP8 inh
Cc1nc2c3ccccc3nc(NCc3ccc4c(c3)OCO4)n2n1 | 14 | 0 | 54* | 1 | 9
CC(C)c1nc(N2CCCC2=O)sc1C(=O)Nc1ccc(F)cc1 | -5 | 32* | 4 | 1 | 20
Cc1cccc(CNC(=O)c2cn(C)nc2S(=O)(=O)N2CCCCC2)c1 | -1 | -12 | -60 | -1 | -324
COc1ccc(CN(CC(=O)NC(C)(C)C)C(=O)CCC(=O)Nc2ccccn2)cc1 | 4 | 0 | 0 | 2 | 5
CCOC(=O)c1ccc(NC(=O)C2CCN(c3nccc4sccc34)CC2)cc1 | -61 | 18 | 15 | 4 | 54*
CO[C@H]1C[C@@H]2CC[C@@H](C)[C@@](O)(O2)C(=O)C(=O)N2CCCC[C@H]2C(=O)O[C@@H]([C@H](C)C[C@@H]2CC[C@@H](O)[C@H](OC)C2)CC(=O)[C@H](C)/C=C(\C)[C@@H](O)CC(=O)[C@H](C)C[C@H](C)/C=C/C=C/C=C/1C | -2 | 0 | 8 | 6 | 17
CCN(Cc1ccccc1)C(=O)Cn1c(N2CCCC2)nc(C)cc1=O | 7 | 1 | 5 | 0 | -1
O=c1[nH]c(=O)n(Cc2ccccc2)c2c1CN(CCc1ccccc1)CN2 | 36* | 15 | 35* | 16 | 19
CCCc1cc(=O)oc2cc(C)cc(OCC(=O)N3CC[C@@]4(O)CCCC[C@H]4C3)c12 | -2 | -8 | -8 | -1 | -3
COc1ccccc1-c1ccc(SCC(=O)Nc2ccc3c(c2)OCCO3)nn1 | 40* | 80* | 27 | 8 | -1
CCc1cc(=O)oc2cc(OCC(=O)NC(c3ccccc3)c3ccccc3)ccc12 | 44* | 14 | 4 | 11 | 7
CCCn1c(C(O)c2cccc3ccccc23)nc2ccccc21 (stereo unspecified) | -72 | -20 | -8 | 0 | 48*
Cc1ccc(Cn2c(C(=O)O)c(CNCCC3=CCCCC3)c3ccccc32)cc1 | 16 | 39* | 24 | 10 | 21
COc1cccc(NC(=O)c2cc(-c3ccccc3)n[nH]2)c1 | -9 | 23 | 13 | 6 | -16
Cc1nccc(N2CCC(c3c(C(=O)N(C)C)sc4nccnc34)CC2)n1 | 30* | 8 | 8 | 3 | 3
O=C(Cn1c(=O)c2sccc2n(CC(=O)OCc2ccccc2)c1=O)NCc1ccccc1Cl | 12 | 7 | 16 | 19 | 21
Cc1ccc(NC(=O)COc2ccc3oc4c(c3c2)CCCC4)cc1 | 38* | 17 | 14 | 9 | 30
COc1ccccc1NC(=O)N(Cc1cc2cccc(C)c2[nH]c1=O)C1CCCC1 | 25 | 11 | 16 | 2 | 21
O=c1ccc(-c2nc(-c3cnccn3)no2)cn1Cc1noc(-c2ccccc2)n1 | -98 | -15 | -20 | -4 | 0
c1coc(-c2nc3ccccc3n2CCC2CCCCC2)c1 | -18 | 26 | 36* | -3 | 68*
COc1cc(OC)c(NC(=O)c2cc(-c3ccccn3)n[nH]2)cc1Cl | 15 | 2 | -4 | 40* | 89*
O=C(NNC1=NC2(CCCC2)Cc2ccccc21)c1cccnc1 | 32* | 4 | 26 | 5 | 6
CCc1nc(-c2c(C)cc(C)nc2NC(=O)c2ccccc2C)no1 | 10 | 9 | 16 | 1 | 24
COc1ccc(-c2ccc(CCC(=O)Nc3c(C)cccc3C)o2)cc1 | 44* | 12 | 26 | 2 | 1
Cc1nnc(-c2ccc3ccn(CC(=O)N4CCCc5ccccc54)c3c2)o1 | . | . | 86* | 85* | 91*
SMILES | USP30 block | USP28 inh | USP17 inh | USP10 inh | USP8 inh
COc1cccc(C2CC(=O)Nc3n[nH]c(-c4ccccc4)c32)c1 (stereo unspecified) | 63* | 23 | 68* | 11 | 27
Cc1cccc(NC(=O)Nc2cccc(-c3nnc(-c4ccccc4)o3)c2)c1 | 25 | 15 | 16 | 9 | 17
Cc1nc(NCC2CCCO2)c2c3c(sc2n1)CCCC3 (stereo unspecified) | 1 | 1 | 0 | 0 | -9
CC(Oc1ccc(F)cc1)C(=O)Nc1ccc2c(c1)NC(=O)CO2 (stereo unspecified) | -5 | 14 | 0 | 2 | -28
COC[C@H]1CCCN1C(=O)CC[C@H]1CNC(=O)[C@@H]2[C@@H](CCN2C2CCOCC2)N1C | 29 | 31* | -38 | 0 | 40*
CC1=C(C(=O)OC2CCCCCC2)C(c2ccccc2[N+](=O)[O-])CC(=O)N1 (stereo unspecified) | 5 | 7 | 9 | 3 | 62*
CCCn1c(CCC(=O)Nc2ccccc2C)nc2cc(S(=O)(=O)N3CCOCC3)ccc21 | -7 | -2 | -4 | -4 | 0
Cc1ccc(-n2nnc(C(=O)N3CCCC(CC(N)=O)C3)c2C)cc1 (stereo unspecified) | 2 | -2 | -5 | 0 | -9
CN1CCN(C(CNC(=O)COc2ccc(Cl)cc2)c2ccc(F)cc2)CC1 (stereo unspecified) | 11 | -5 | 4 | -1 | -4
Cc1cccc(C)c1NC(=O)C1(N(Cc2ccco2)C(=O)c2ccccc2F)CCCCC1 | 36* | 11 | 14 | 4 | 10
CCN1CC[C@@]2(C(=O)Nc3ccccc3)CCN(C(=O)C(C)C)CC[C@@H]12 | -20 | 0 | -2 | -7 | -1
CC(NC(=O)COc1ccc2oc3ccccc3c2c1)c1ccccc1 (stereo unspecified) | 22 | -1 | 42* | 4 | 0
Brc1ccccc1Cc1nc(-c2ccn3cnnc3c2)no1 | -158 | 2 | -5 | -5 | -38
O=C(CC[C@@H]1NC(=O)N(Cc2ccccc2)C1=O)Nc1ccc2c(c1)OCO2 | 4 | 3 | 20 | 1 | 19
O=C(NCCN1CCOCC1)c1cc(-c2cccnc2)n(-c2ccc(F)cc2)n1 | 17 | -3 | 1 | -1 | 0
COc1cc2c(=O)n(CCC(=O)NC3CCCC3)c(=O)n(CC(=O)Nc3ccc(C)c(F)c3)c2cc1OC | 34* | 2 | -4 | 11 | 2
COC1=C(OC)C(=O)C(C/C=C(/C)CC/C=C(\C)CC/C=C(\C)CC/C=C(\C)CC/C=C(\C)CC/C=C(\C)CCC=C(C)C)=C(C)C1=O | 8 | 10 | 10 | -1 | -6
COc1ccc(CCNc2nc3c(-c4ccccc4)nnn3c3ccccc23)cc1OC | 14 | 6 | 7 | 22 | 44*
O=C(NCCc1ccc(F)cc1)c1cc2c([nH]c1=O)CCCC2 | -1 | -12 | 42* | 1 | 2
c1csc(CCN2CCC(NC3CCCCCC3)CC2)c1 | 0 | -12 | -6 | -4 | -8
COc1cccc(-c2cc(CC(=O)Nc3ccc(C(N)=O)cc3)no2)c1 | -33 | 18 | -3 | 4 | 40*
COc1ccc(CNC(=O)Cc2ccc3ccccc3c2)cc1OC | 5 | 4 | -2 | -1 | 9
Cc1nc2cccnc2n1C1CCN(C(=O)c2cc3cc(Cl)ccc3[nH]2)C1 (stereo unspecified) | 54* | 42* | 31* | -5 | -13
CCC(C(=O)Nc1ccc(C)cc1C)n1c(C)nc2onc(C)c2c1=O (stereo unspecified) | 38* | 15 | 31* | 5 | 9
Cn1nccc1C(=O)NCc1cnc(C2CCCCO2)nc1 (stereo unspecified) | 5 | 9 | 2 | 0 | 9
